Assay outcomes deposited in PubChem by NMMLSC.
Only some compounds are listed: those with a hit (about 1.1% of all), similar ones and a draw of the others.
RPL19A-GFP yeast: alters RPL19A-GFP fluorescence in TOR pathway yeast screen | S. cerevisiae RPL19A-GFP strain, flow cytometry, 3 h; active compounds read low | percent response vs DMSO, % at 10 µM | 0.3% of 330,000 active;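 active = percent response vs DMSO below 50%; inconclusive = fewer than 70 events counted for the yeast strain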;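 also: median channel GFP fluorescence of the barcoded RPL19A-GFP strain; lower means less RPL19A-GFP as with rapamycin TOR inhibition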
VLA-4 inh: inhibition in a human VLA-4 binding assay | VLA-4 expressing cells, ligand binding flow cytometry | AID 2557 | 0.2% of 330,000 active | inhibition, % (about 7 µM as worked out from the volumes in the protocol); in the data active = inhibition above about 50%
AGP1 TOR yeast: alters AGP1-GFP fluorescence in TOR pathway yeast screen. S. cerevisiae AGP1-GFP multiplex flow cytometry, 3 h; GFP as percent of DMSO wells. 0.02% of 320,000 active. GFP response vs DMSO, % at 10 µM. AID 2066;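 active = GFP response relative to DMSO above a set limit, near screen average plus 3 SD, cut at about 150% in these data; inconclusive = fewer than 70 cells counted for the yeast strain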;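 also: median GFP channel fluorescence of the gated AGP1 strain per well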
LAP4-GFP MLPCN: modulators of TOR pathway LAP4-GFP in S. cerevisiae; GFP response vs DMSO, % at 10 µM; S. cerevisiae LAP4-GFP multiplex, flow cytometry GFP, 3 h; median GFP as percent of DMSO wells; 0.34% of 320,000 active;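 active = GFP response vs DMSO above a set limit, about the screen mean plus 3 SD, cut at about 150% in these data; inconclusive = under 70 cell events counted for the yeast strain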
CIT2-GFP yeast: modulators of TOR pathway CIT2-GFP in S. cerevisiae; S. cerevisiae CIT2-GFP strain, flow cytometry, 3 h; 100 means same as DMSO wells; GFP response vs DMSO, % at 10 µM; 0.065% of 320,000 active; AID 2029;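 active = GFP response relative to DMSO above a set limit, near the screen mean plus 3 SD, cut at about 150% in these data; inconclusive = Fewer than 70 cells measured for a yeast strain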;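 also: ratio of well median GFP fluorescence to mean of DMSO wells on the plate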
MEP2 TOR yeast: modulators of TOR pathway MEP2-GFP in S. cerevisiae | 0.51% of 330,000 active | GFP response vs DMSO, % at 10 µM | S. cerevisiae MEP2-GFP strain, flow cytometry GFP, 3 h; 100% = DMSO control level;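 active = GFP response versus DMSO above a set limit, roughly screen mean plus 3 SD, cut at about 180% in these data; inconclusive = fewer than 70 cells counted for a yeast strain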;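 also: median GFP fluorescence of the barcode-gated MEP2-GFP cells per well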
Each line names hits and unclear results; the compound was inactive in the other large screens; [ ] = remark or other dose.

CCC1=Nc2cc(C(=O)NCc3cccnc3)ccc2Sc2ccc(C)cc21	RPL19A-GFP yeast 48[may fluoresce violet], CIT2-GFP yeast inconclusive, MEP2 TOR yeast 226[may fluoresce violet]
Cc1cnc(C(=O)Oc2ccc(-c3ccccc3)cc2)cn1	none
CN(CCCNC(=O)c1cc2c(=O)[nH]c3ccccc3c2n1C)Cc1ccccc1	RPL19A-GFP yeast 31[may fluoresce violet], AGP1 TOR yeast inconclusive, CIT2-GFP yeast inconclusive
Cc1ccc(C)c(NC(=O)CN(C)C(=O)CC2OC(=O)c3ccccc32)c1 (centres undefined)	none
Cc1nn(-c2ccccc2)c(C)c1C1C(C#N)=C(N)Oc2n[nH]c(C)c21 (centres undefined)	RPL19A-GFP yeast 43[may fluoresce violet], CIT2-GFP yeast inconclusive, MEP2 TOR yeast 317[may fluoresce violet]
COc1ccc(OC)c(Nc2nc(-c3cccc([N+](=O)[O-])c3)nc3ccccc23)c1	RPL19A-GFP yeast 30[may fluoresce violet], CIT2-GFP yeast inconclusive, MEP2 TOR yeast 184[may fluoresce violet]
CCCCN(C(=O)CCC(=O)Nc1cc(C)on1)C(C(=O)NC1CCCC1)c1ccccc1OCC (centres undefined)	AGP1 TOR yeast inconclusive, CIT2-GFP yeast inconclusive, MEP2 TOR yeast 420[may fluoresce violet]
O=C(CCC(=O)N1CCN(S(=O)(=O)c2ccc3ccccc3c2)CC1)NCC(F)(F)F	none
N=c1n(CCN2CCCCC2)c2ccccc2n1CC(=O)c1ccc(Cl)c(Cl)c1	LAP4-GFP MLPCN 168.4
CCN(CC)c1ccc(/C=N/NC(=O)c2cc(C)nc3ccccc23)cc1	MEP2 TOR yeast 678[may fluoresce violet] (no result: AGP1 TOR yeast, LAP4-GFP MLPCN, CIT2-GFP yeast)
CCN(CC)S(=O)(=O)c1ccc(N/N=C/c2cc(OC)c(OC)cc2OC)nc1	CIT2-GFP yeast inconclusive, MEP2 TOR yeast 201[may fluoresce violet]
CC(=O)Nc1ccc2nc(-c3cccn3C)[nH]c2c1	none
CC(=O)Nc1ccc(NC(=O)CCCn2cnc3ccccc3c2=O)cc1	CIT2-GFP yeast inconclusive, MEP2 TOR yeast 242[may fluoresce violet]
Cc1cccc(C(=O)NCC(=O)OCC(=O)N(C)CC(=O)Nc2ccc(F)cc2)c1	none
COCCCn1c(=N)c(C(=O)NC2CCCCC2)cc2c(=O)n3ccccc3nc21	AGP1 TOR yeast inconclusive, LAP4-GFP MLPCN inconclusive, CIT2-GFP yeast inconclusive, MEP2 TOR yeast 232[may fluoresce violet]
O=C(NC1CCCCC1)C(c1cccnc1)N(C(=O)c1csnn1)c1ccc(F)cc1 (centres undefined)	none
CCOc1ccc(N(CC(=O)NCc2ccc(OC)cc2)S(=O)(=O)c2c(C)[nH]c(=O)[nH]c2=O)cc1	none
Cc1nnc(N2CCCC(C(=O)NCc3ccc(OC(C)C)cc3)C2)c2nn(-c3ccccc3)c(C)c12 (centres undefined)	RPL19A-GFP yeast 48[may fluoresce violet], AGP1 TOR yeast inconclusive, CIT2-GFP yeast inconclusive, MEP2 TOR yeast 253[may fluoresce violet]
CCCOc1ccccc1-c1nc2c([nH]1)c(=O)[nH]c(=O)n2C	CIT2-GFP yeast inconclusive, MEP2 TOR yeast 186[may fluoresce violet]
Cc1cc2nc(-c3ccc[nH]c3=O)n(Cc3ccccc3F)c2cc1C	none
COCCOC(=O)c1sc2nc[nH]c(=O)c2c1C	none
Cc1nnc(NC(=O)c2cc3n(n2)C(C(F)(F)F)CC(C2CC2)N3)s1 (centres undefined)	none
Cc1ccc(NC(=S)N(CCCN2CCOCC2)Cc2cccs2)c(C)c1	MEP2 TOR yeast 222
COc1ccc(S(=O)(=O)N2CCOCC2)cc1Cl	CIT2-GFP yeast inconclusive, MEP2 TOR yeast 299[may fluoresce violet]
O=[N+]([O-])c1cccc(-c2cnc3ccccc3n2)c1	none
COc1ccc(Cn2c(=N)c(C(=O)NC3CCCCC3)cc3c(=O)n4ccccc4nc32)cc1	none
Cc1ccc(S(=O)(=O)N2CCC(C(=O)N3CCC3)CC2)cc1	none
O=C1OC2(c3ccccc31)c1cc(I)c(O)c(I)c1Oc1c2cc(I)c(O)c1I	LAP4-GFP MLPCN 243.4, CIT2-GFP yeast 168.7, MEP2 TOR yeast 256.6
CCCOc1ccc(Oc2ccc(S(=O)(=O)N3CCN(C)CC3)cn2)cc1	none
O=C(Cc1ccsc1)NCC(=O)Nc1ccc(F)c(F)c1	none
COc1cccc(C2C(C(=O)Nc3nc4ccccc4s3)=C(C)NC3=C2C(=O)CC(C)(C)C3)c1OC (centres undefined)	none
O=C(O)c1ccc([N+](=O)[O-])c2c1C(=O)c1ccccc1C2=O	none
